Laboratory results: PubChem BioAssay (EPA / NIEHS)
Where a structure was tested more than once in an assay, its records may differ in their call. The source made the active and inactive calls. The calls were made as follows: active = hit-call score of the fitted dose curve at least 0.9, where 1 is the maximum; inactive = score below 0.9.

Experiments:
[1] = read-out: Tissue plasminogen activator (tPA), PLAT (gene 5327); assay: BSK_BE3C_tPA: BioMAP Diversity Plus: BE3C Assay for Tissue plasminogen activator (tPA) Biomarker Activity (AID 2283041); conditions: primary human bronchial epithelial cells; actives raise or lower the signal
How it was run: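 Human primary bronchial epithelial cells were dosed with chemical and tPA biomarker levels measured by ELISA 24 hours later. Activity was fitted bidirectionally against DMSO as negative control and baseline.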

[2] = read-out: Interleukin-8 (IL8), CXCL8 (gene 3576); assay: BSK_CASM3C_IL8: BioMAP Diversity Plus: CASM3C Assay for Interleukin-8 (IL8) Biomarker Activity (AID 2283042); conditions: primary human coronary artery smooth muscle cells; actives raise or lower the signal;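 also: IL-8 protein level quantified by ELISA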
[3] = read-out: Human Leukocyte Antigen - DR isotype (HLADR), HLA-DRA (gene 3122); assay: BSK_CASM3C_HLADR: BioMAP Diversity Plus: CASM3C Assay for Human Leukocyte Antigen - DR isotype (HLADR) Biomarker Activity (AID 2283043); conditions: primary human coronary artery smooth muscle cells; actives raise or lower the signal;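 also: cell-surface HLA-DR protein level quantified by ELISA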
[4] = read-out: Macrophage colony-stimulating factor (MCSF), CSF1 (gene 1435); assay: BSK_CASM3C_MCSF: BioMAP Diversity Plus: CASM3C Assay for Macrophage colony-stimulating factor (MCSF) Biomarker Activity (AID 2283044); conditions: primary human coronary artery smooth muscle cells; actives raise or lower the signal;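 also: M-CSF protein amount quantified by ELISA after 24 h exposure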
[5] = read-out: Low-density lipoprotein receptor (LDLR), LDLR (gene 3949); assay: BSK_CASM3C_LDLR: BioMAP Diversity Plus: CASM3C Assay for Low-density lipoprotein receptor (LDLR) Biomarker Activity (AID 2283045); conditions: primary human coronary artery smooth muscle cells; actives raise or lower the signal;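 also: LDLR protein level on the cell surface quantified by ELISA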
[6] = read-out: Monocyte Chemoattractant Protein-1 (MCP1), CCL2 (gene 6347); assay: BSK_CASM3C_MCP1: BioMAP Diversity Plus: CASM3C Assay for Monocyte Chemoattractant Protein-1 (MCP1) Biomarker Activity (AID 2283046); conditions: primary human coronary artery smooth muscle cells; actives raise or lower the signal;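 also: MCP-1 level quantified by ELISA 24 h after dosing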
[7] = BSK_CASM3C_Proliferation: Cell Proliferation Assessment in the BioMAP Diversity Plus: CASM3C Assay (AID 2283047); conditions: primary human coronary artery smooth muscle cells;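 also: sulforhodamine B total protein stain as relative cell number at 560 nm; sub-confluent cells exposed 48 h before staining; fitted both ways against DMSO so gain or loss of cell number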
[8] = read-out: Monokine induced gamma interferon (MIG), CXCL9 (gene 4283); assay: BSK_CASM3C_MIG: BioMAP Diversity Plus: CASM3C Assay for Monokine induced gamma interferon (MIG) Biomarker Activity (AID 2283048); conditions: primary human coronary artery smooth muscle cells; actives raise or lower the signal;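 also: MIG protein level measured by ELISA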
[9] = read-out: serum amyloid A (SAA), SAA1 (gene 6288); assay: BSK_CASM3C_SAA: BioMAP Diversity Plus: CASM3C Assay for serum amyloid A (SAA) Biomarker Activity (AID 2283049); conditions: primary human coronary artery smooth muscle cells; actives raise or lower the signal;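 also: SAA protein level quantified by ELISA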
[10] = BSK_CASM3C_SRB: Viability Assessment in the BioMAP Diversity Plus: CASM3C Assay (AID 2283050); conditions: primary human coronary artery smooth muscle cells;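 also: total protein by SRB staining as cytotoxicity measure in parallel cultures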
[11] = read-out: Thrombomodulin, THBD (gene 7056); assay: BSK_CASM3C_Thrombomodulin: BioMAP Diversity Plus: CASM3C Assay for Thrombomodulin Biomarker Activity (AID 2283051); conditions: primary human coronary artery smooth muscle cells; actives raise or lower the signal;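 also: thrombomodulin protein level measured by ELISA 24 h after dosing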
[12] = read-out: Tissue Factor, F3 (gene 2152); assay: BSK_CASM3C_TissueFactor: BioMAP Diversity Plus: CASM3C Assay for Tissue Factor Biomarker Activity (AID 2283052); conditions: primary human coronary artery smooth muscle cells; actives raise or lower the signal;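 also: cell surface tissue factor protein level read by ELISA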
[13] = read-out: Interferon-gamma inducible Protein 10 (IP10), CXCL10 (gene 3627); assay: BSK_hDFCGF_IP10: BioMAP Diversity Plus: hDFCGF Assay for Interferon-gamma inducible Protein 10 (IP10) Biomarker Activity (AID 2283053); conditions: primary human foreskin fibroblasts; actives raise or lower the signal
How it was run: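 Human foreskin fibroblast primary cells (hDFCGF system) were dosed with chemical and assayed at 24 h; IP-10 measured by ELISA. Activity fitted bidirectionally relative to DMSO negative control as baseline.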

[14] = read-out: Urokinase-type plasminogen activator receptor (uPAR), PLAUR (gene 5329); assay: BSK_CASM3C_uPAR: BioMAP Diversity Plus: CASM3C Assay for Urokinase-type plasminogen activator receptor (uPAR) Biomarker Activity (AID 2283054); conditions: primary human coronary artery smooth muscle cells; actives raise or lower the signal;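 also: cell-surface uPAR protein level quantified by ELISA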
[15] = read-out: Vascular cell adhesion molecule 1 (VCAM1), VCAM1 (gene 7412); assay: BSK_CASM3C_VCAM1: BioMAP Diversity Plus: CASM3C Assay for Vascular cell adhesion molecule 1 (VCAM1) Biomarker Activity (AID 2283055); conditions: primary human coronary artery smooth muscle cells; actives raise or lower the signal;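 also: VCAM-1 protein level quantified by ELISA on the cells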
[16] = read-out: Collagen III, COL3A1 (gene 1281); assay: BSK_hDFCGF_CollagenIII: BioMAP Diversity Plus: hDFCGF Assay for Collagen III Biomarker Activity (AID 2283056); conditions: primary human foreskin fibroblasts; actives raise or lower the signal
How it was run: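 hDFCGF primary human dermal fibroblasts; 24 h chemical exposure; collagen III by ELISA; bidirectional curve fit vs DMSO baseline (gain or loss of signal).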

[17] = read-out: Epidermal growth factor receptor (EGFR), EGFR (gene 1956); assay: BSK_hDFCGF_EGFR: BioMAP Diversity Plus: hDFCGF Assay for Epidermal growth factor receptor (EGFR) Biomarker Activity (AID 2283057); conditions: primary human foreskin fibroblasts; actives raise or lower the signal
How it was run: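 Primary human foreskin fibroblasts were exposed to compound for 24 h, after which cell-surface EGFR was quantified by ELISA. Activity was fitted bidirectionally against the DMSO negative control as baseline.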

[18] = read-out: Interleukin-8 (IL8), CXCL8 (gene 3576); assay: BSK_hDFCGF_IL8: BioMAP Diversity Plus: hDFCGF Assay for Interleukin-8 (IL8) Biomarker Activity (AID 2283058); conditions: primary human foreskin fibroblasts; actives raise or lower the signal
How it was run: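 ELISA read-out of IL-8 from primary human foreskin fibroblast cultures taken 24 h after dosing; values are bidirectional fits relative to DMSO vehicle.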

[19] = BSK_hDFCGF_Proliferation: Cell Proliferation Assessment in the BioMAP Diversity Plus: hDFCGF Assay (AID 2283059); conditions: primary human foreskin fibroblasts;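 also: curves fitted for both rise and fall of signal versus DMSO baseline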
How it was run: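 This proliferation readout used SRB total-protein staining of human foreskin fibroblasts […], normalized to DMSO with bidirectional curve fitting.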

[20] = read-out: Macrophage colony-stimulating factor (MCSF), CSF1 (gene 1435); assay: BSK_hDFCGF_MCSF: BioMAP Diversity Plus: hDFCGF Assay for Macrophage colony-stimulating factor (MCSF) Biomarker Activity (AID 2283060); conditions: primary human foreskin fibroblasts; actives raise or lower the signal
How it was run: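 ELISA read-out of M-CSF in human dermal foreskin fibroblast cultures, 24 h after chemical dosing; gain or loss of signal fitted bidirectionally relative to DMSO baseline.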

Measured: AC50

COc1cc(C=O)ccc1OC(=O)C(C)C
inactive: [1] | [2] | [3] | [4] | [5] | [6] | [7] | [8] | [9] | [10] | [11] | [12] | [13] | [14] | [15] | [16] | [17] | [18] | [19] | [20]
active: [4] 2.86 µM | [5] 0.15 µM | [14] 5.27 µM

COC(=O)c1ccc(C)cc1
inactive: [1] | [2] | [3] | [4] | [5] | [6] | [7] | [8] | [9] | [10] | [11] | [12] | [13] | [14] | [15] | [16] | [17] | [18] | [19] | [20]

O=C(O)c1ccc([N+](=O)[O-])cc1
inactive: [1] | [2] | [3] | [4] | [5] | [6] | [7] | [8] | [9] | [10] | [11] | [12] | [13] | [14] | [15] | [16] | [17] | [18] | [19] | [20]

CN(CCOc1ccc(CC2SC(=O)NC2=O)cc1)c1ccccn1 (stereo not drawn)
active: [5] 4.98 µM | [12] 5.59 µM | [13] 0.0536 µM | [19] 13.3 µM | [20] 0.0484 µM
inactive: [1] | [2] | [3] | [4] | [6] | [7] | [8] | [9] | [10] | [11] | [14] | [15] | [16] | [17] | [18]

CC1COc2ccccc2N1C(=O)C(Cl)Cl (stereo not drawn)
active: [1] 3.04 µM | [3] 2.96 µM | [4] 0.0828 µM | [7] 8.84 µM | [10] 5.64 µM | [12] 4.8 µM | [14] 7.08 µM | [15] 10.2 µM | [16] 0.0289 µM | [19] 8.61 µM
inactive: [2] | [5] | [6] | [8] | [9] | [11] | [13] | [17] | [18] | [20]

CCCCC(CC)COC(=O)/C=C\C(=O)OCC(CC)CCCC (stereo not drawn)
active: [15] 20 µM | [19] 10.5 µM
inactive: [1] | [2] | [3] | [4] | [5] | [6] | [7] | [8] | [9] | [10] | [11] | [12] | [13] | [14] | [16] | [17] | [18] | [20]

N#Cc1ccc(CC(=NNC(=O)Nc2ccc(OC(F)(F)F)cc2)c2cccc(C(F)(F)F)c2)cc1
inactive: [1] | [2] | [3] | [4] | [5] | [6] | [7] | [8] | [9] | [10] | [11] | [12] | [13] | [14] | [15] | [16] | [17] | [18] | [19] | [20]
